Measurements from PubChem BioAssay AID652134 (The Scripps Research Institute Molecular Screening Center, 2013).
Out of some 2,400 compounds screened, about 2,100 (88%) were called active.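 Rule for the calls: active = inhibition above the average of every tested compound plus 3 SD (cut at about 3.8% in these data); inactive = the rest.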 So high a share suggests a set chosen from earlier hits. Not all results are given here.

Biological target: Nuclear receptor subfamily 0 group B member 1 (Homo sapiens) (UniProt P51843)
Sequence (P51843 whole entry, looked up): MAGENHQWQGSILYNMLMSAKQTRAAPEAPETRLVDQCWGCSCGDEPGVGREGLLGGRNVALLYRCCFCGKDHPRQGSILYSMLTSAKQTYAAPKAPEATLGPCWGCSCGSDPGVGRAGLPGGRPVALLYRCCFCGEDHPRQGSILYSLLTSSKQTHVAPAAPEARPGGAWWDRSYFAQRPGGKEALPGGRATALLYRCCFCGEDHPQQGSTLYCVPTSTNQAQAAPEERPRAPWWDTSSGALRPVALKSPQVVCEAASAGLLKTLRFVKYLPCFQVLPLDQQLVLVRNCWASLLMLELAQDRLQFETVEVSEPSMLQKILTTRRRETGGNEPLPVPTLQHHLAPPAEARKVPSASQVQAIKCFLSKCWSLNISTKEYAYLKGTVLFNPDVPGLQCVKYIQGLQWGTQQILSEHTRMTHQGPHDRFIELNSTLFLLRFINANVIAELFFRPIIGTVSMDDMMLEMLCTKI
Assay: NR0B1 repressor blockers, StAR reporter readout – cell-based, luminescence, HEK293T, full-length DAX-1, SF-1 activated StAR promoter, confirmation (AID 652134);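 note: 0% = DAX-1 cells with DMSO and 100% = no DAX-1 control cells with DMSO; active compounds raise luminescence by relieving repression of the StAR reporter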
Conditions: HEK293T StAR-promoter luciferase reporter, SF-1/DAX-1 repression; at 6.8 µM; stronger effect = higher value

inhibition, inactive:
COc1ccc(C(=O)NCC[N+](C)(C)C)cc1 1.64%
CCN(CC(=O)Nc1c(F)cccc1F)C(=O)c1cnc(C)cn1 0.35%
COc1ccccc1CCC(=O)OCC(=O)N1CCN(S(=O)(=O)c2ccc(C)cc2C)CC1 1.66%
COc1ccc(CCOC2OC(CO)C(OC(=O)/C=C/c3ccc(O)c(OC)c3)C(O[C@H]3O[C@@H](C)[C@H](O)[C@@H](O)[C@H]3O)C2O)cc1O (stereo partly specified) 2.5%
O=C(N/N=C\C1CC=CCC1)c1ccc(Br)o1 (stereo unspecified) 0.48%
CC1CCN(CCCNC(=O)CN2C(=O)CSc3ccc(S(=O)(=O)N4CCCCC4)cc32)CC1 2.3%
CC(C)(O)C#Cc1ccc(CNC[C@H]2O[C@@H](n3cnc4c(=O)[nH]c(N)nc43)[C@H](O)[C@@H]2O)s1 -1.28%
COc1ccc(CCNC(=O)COC(=O)Cc2ccccc2F)cc1 0.17%
CCN(c1ccccc1)S(=O)(=O)c1ccc(OCC(=O)N2CCCC2)cc1 0.88%
COc1cc(OC)c(C(=O)NNC(=O)c2ccc(NS(=O)(=O)c3cccs3)cc2)cc1OC 1.04%
O=C(CCc1ccccc1)Nc1ncc([N+](=O)[O-])s1 3.12%
Cc1cc(C)c(C)c(S(=O)(=O)N2CCN(C(=O)c3ccc4c(=O)n5c(nc4c3)CCC5)CC2)c1C 0.85%
CC(Oc1ccccc1[N+](=O)[O-])C(=O)N/N=C/c1ccoc1 (stereo unspecified) 1.13%
CCCc1cc(C(=O)Nc2ccc(C(=O)OC)cc2)cs1 3.03%

inhibition, active:
O=C(Nc1ccc2c(c1)CCC2)c1ccc(Br)s1 15.1%
Cc1nn(-c2ccc([N+](=O)[O-])cc2)c(N)c1-c1ccccc1 15.1%
c1ccc2[nH]c(-c3nc4ccccc4[nH]3)nc2c1 11.3%
C(=N\Nc1ccc2ccccc2n1)/c1ccc2c(c1)OCO2 13.2%
COc1ccccc1Cc1c(-c2ccc(F)cc2)nc2ccc(C)cn12 4.48%
CC[C@]1(O)C[C@@H]2CN(CCc3c([nH]c4ccccc34)[C@@](C(=O)OC)(c3cc4c(cc3OC)N(C)[C@H]3[C@@](O)(C(=O)OC)[C@H](OC(C)=O)[C@]5(CC)C=CCN6CC[C@]43[C@@H]65)C2)C1 19.4%
Cc1ccc(N/C=C/C(=O)c2ccccc2)cc1C 10.3%
O=C(NC(=S)Nc1ccc(Cl)cc1Cl)C1CC1 5.19%
COC(=O)Nc1nc2ccc(C(=O)C3CC3)cc2[nH]1 17.1%
Cc1ccnc(NC(=O)CCNS(=O)(=O)c2ccc(C)c(C)c2)c1 14%
CC(C)c1ccc(C=NNc2ccc([N+](=O)[O-])cn2)cc1 14.9%
CC1CCN(C(=O)COC(=O)c2cc(=O)[nH]c3ccccc23)CC1 9.14%
O=C(NCCc1c[nH]c2ccccc12)c1cc2ccccc2oc1=O 10.1%
Cc1ccccc1OCC(=O)Nc1ccc2c(c1)ncn2C 8.73%
CCOc1ccc(-c2nnc(-c3ccco3)o2)cc1 9.81%
O=C(NCCc1ccc(F)cc1)c1ccc2nccnc2c1 12.4%
COc1ccc(-c2csc(Nc3ccccn3)n2)cc1 12.8%
O=C(c1cnn(-c2ccc(Cl)cc2)c1)c1ccccc1O 11.7%
CC1CCCN(c2ccc(C(=O)NCCc3ccccc3)cn2)C1 (stereo unspecified) 7.54%
O=C(Nc1ncccc1O)c1ccc(S(=O)(=O)N2CCCC2)cc1 10.3%
O=C(Nc1ccn(Cc2ccccc2)n1)c1n[nH]c([N+](=O)[O-])c1Cl 10.4%
Cc1ccc(-c2nc3ccccc3[nH]2)cc1N 11.7%
O=C(c1cc(-c2cccs2)on1)N1CCCCC1 12.9%
CCc1ccc2oc(-c3ccc(N)cc3)nc2c1 12.2%
O=C(CSc1cccc[n+]1[O-])c1ccc(-c2ccccc2)cc1 3.72%
Cc1sc(NC(=O)c2ccc3ncsc3c2)c(C(N)=O)c1C 14.4%
O=C(Nc1ccc(NC(=O)c2cccs2)cn1)c1ccco1 12.9%
O=C1C(C=NCC2CCCO2)=C(O)c2ccccc21 (stereo unspecified) 7.49%
NS(=O)(=O)c1ccc2nc(NC(=O)C3=COCCO3)sc2c1 9.88%
COc1ccc(OCc2cc(C(=O)N3CCCC3)no2)c2ccccc12 6.33%
CCc1ccc(NC2Nc3cc(C)nn3S2)cc1 (stereo unspecified) 10.6%
CCOC(=O)c1c(S(=O)(=O)Nc2ccc(CN3CCC(C)CC3)cc2)c(C)n(C)c1C 4.2%
Cc1cccc(NC(=O)/C=C/c2ccc3c(c2)OCO3)n1 13.6%
Nc1ccc(C(=O)Nc2ccccc2N)cc1 94.3%
COc1ccc2nc(SCc3ccccc3)nc(C)c2c1 20.3%
Cn1ccnc1SCC(=O)Nc1ccc2c(c1)OCCO2 10.6%
Cc1ccc(-c2nc3ccc(Br)cn3c2Cc2ccccc2C(F)(F)F)cc1 5.68%
CC(=O)Nc1cccc(-c2csc(Nc3cccc(C)n3)n2)c1 10.7%
Nc1ccc2nn(-c3ccc(Cl)cc3)nc2c1 15.9%
COc1ccc2nc(-c3ccccn3)ccc2c1 12.2%
O=C(Nc1ccccc1)c1ccc2c(c1)OCCCO2 15.6%
O=C(c1cnn2ccccc12)N1CCc2ccccc21 9.73%
O=C(O)c1ccc(N/N=C/c2cn(-c3ccccc3)nc2-c2cccs2)cc1 12.7%
COc1ccc(Nc2ncc(F)c(N3CCOCC3)n2)cc1 11.3%
O=C(Nc1ccc(Cl)c(Cl)c1)c1ccccc1NC(=O)C1CC=CCC1C(=O)O (stereo unspecified) 7.46%
CC(C)(C)c1csc(NC2=NS(=O)(=O)c3ccccc32)n1 11.5%
Cc1ccc(S(=O)Cc2ccc(C(=O)N3CCN(C4CCCCC4)CC3)o2)cc1 (stereo unspecified) 5.33%
Brc1ccc2nc(N3CCCC3)sc2c1 7.35%
Cc1nc2cc(NC(=O)Nc3cccc(F)c3)ccc2n1C 15.5%
COc1cc(C2c3cc4c(cc3C(O)C3COC(=O)C23)OCO4)cc(OC)c1OC (stereo unspecified) 19.5%
CNCC(O)c1ccc(O)c(O)c1 (stereo unspecified) 3.72%
Clc1ccc(Nc2nc(-c3cccs3)cs2)nc1 13.8%
CN(C(=O)c1cc2c(=O)n3ccccc3nc2s1)C1CCCCC1 9.28%
O=C(NCCOc1ccccc1)c1ccccc1F 13.3%
CC(C)c1ccc(Nc2ncccc2C#N)cc1 5.79%
Cc1csc(SCC(=O)Nc2sccc2C#N)n1 16.1%
CN1OC[C@@H]2CN[C@H](c3ccc(-c4ccccc4)cc3)C[C@@H]21 8.84%
COC(=O)c1sc(NC(=O)c2ccc(OC)cc2OC)nc1C 13.9%
OC(c1ccccc1)c1nc(-c2cnc3ccccc3c2)cs1 (stereo unspecified) 13%
CN1CCN(c2ccc(NC(=O)c3ccc4c(c3)OCCO4)cc2Cl)CC1 6.62%
S=C(c1ccc(-c2ccccc2)o1)N1CCCCC1 11%
CCc1ccc(NC(=O)N2CCc3ccccc3C2)cc1 5.01%
O=C(Nc1ncccc1O)c1ccc(S(=O)(=O)N2CCCCCC2)cc1 7.57%
Cc1cc(OCc2cc(C(=O)NCc3cc(C(C)C)no3)no2)cc(C)c1Cl 6.04%
COc1ccc(-c2csc(-c3cccs3)n2)cc1OC 10.7%
Cc1ccnc(NC(=O)CNC(=O)c2ccccc2)c1 3.68%
Cc1ccccc1Nc1nc(N)nc(CSc2ccccc2)n1 19.3%
O=[N+]([O-])c1ccc2oc(-c3cccc(O)c3)nc2c1 10.7%
CCCNC(=O)C1CC(=O)N(c2ccc(OCc3ccccc3)cc2)C1 (stereo unspecified) 14.4%
CCOc1ccc(S(=O)(=O)Nc2cccc(C(=O)NCC3(N4CCCCC4)CCCCC3)c2)cc1 8.51%
CC(=O)Nc1cccc(C(=O)OCC(=O)c2ccc3c(c2)OCO3)c1 14.1%
O=C(Nc1ccccc1)Nc1nc2ccccc2s1 14.6%
CC(C)Cc1cc(C(=O)NCCc2ccccc2)no1 8.87%
O=C(c1cc(-c2ccccc2O)on1)N1CCCC1 11.2%
COc1ccc(-c2cn3ccsc3n2)cc1 12.2%
CCOc1cccc(/C=C/c2ccc3ccccc3n2)c1OC(C)=O 10.4%
Cc1cc(C(=O)NCCc2ccc(Cl)cc2)c(C)o1 3.8%
CCCc1cc(C(=O)Nc2ccc(Cl)cn2)cs1 8.76%
COc1ccccc1-c1cc(C(=O)N2CCCCC2)no1 13.3%
O=C(NCC1CCCO1)c1cc2c(s1)CCCC2 (stereo unspecified) 5.13%
c1ccc(Cc2c(-c3ccco3)nc3c4ccccc4ccn23)cc1 12.1%
O=C(O)c1cccc(N=NN2CCCCCC2)c1 15%
O=C(NCC1(N2CCCCC2)CCCCC1)c1ccc(NS(=O)(=O)c2ccc(F)cc2)cc1 9.71%
CN1CCN(C(=O)c2ccc(-c3ccc(Br)cc3)o2)CC1 6.02%
COc1ccc(/C=C/C(=O)Nc2ccc(C34CC5CC(CC(O)(C5)C3)C4)cc2)cc1OC 4.27%
NC(=O)CSc1nnc(NC(=O)c2ccc3ccccc3c2)s1 10%
COc1cccc(/C=C/C(=O)Nc2ccc3c(c2)OCCO3)c1 3.84%
